Data: PubChem BioAssay (NCATS)
Calls of active or inactive are those of the source. Calls follow the shape of the dose curve; as a rule, active = well fitted activation curve with a large enough effect; inconclusive = small, poorly fitted or top-dose-only effect; inactive = no such curve, though single readings can be large or run the other way.

The compounds below were run against Cytochrome P450 3A4 (Homo sapiens) (UniProt P08684) (assay: qHTS Assay for Activators of Cytochrome P450 3A4 (AID 885; also: nearly all actives have a fitted effect of over 65% in size)). Settings: recombinant CYP3A4, Luciferin-PPXE luminescence, 60 min; series mostly up to 57.1 µM.
Cytochrome P450 3A4 (Homo sapiens), sequence (P08684 whole entry, looked up): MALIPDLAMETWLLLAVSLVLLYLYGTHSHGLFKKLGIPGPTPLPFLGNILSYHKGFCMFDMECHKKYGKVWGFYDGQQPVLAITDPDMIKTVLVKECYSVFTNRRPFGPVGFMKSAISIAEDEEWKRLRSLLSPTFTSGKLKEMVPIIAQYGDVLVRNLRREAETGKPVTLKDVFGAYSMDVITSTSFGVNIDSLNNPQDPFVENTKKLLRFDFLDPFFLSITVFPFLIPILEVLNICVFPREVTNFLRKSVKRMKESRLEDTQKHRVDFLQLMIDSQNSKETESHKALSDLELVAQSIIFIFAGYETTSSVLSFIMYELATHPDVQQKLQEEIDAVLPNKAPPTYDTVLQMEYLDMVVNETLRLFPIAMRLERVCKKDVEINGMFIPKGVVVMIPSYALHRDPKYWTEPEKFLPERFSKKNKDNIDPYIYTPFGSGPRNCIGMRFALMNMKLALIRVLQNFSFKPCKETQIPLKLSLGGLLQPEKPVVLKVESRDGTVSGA
Outline: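 Using 20nM recombinant human CYP3A4 in potassium phosphate (200mM), substrate Luciferin-PPXE at 25uM, luminescent luciferin detection followed a 60-min RT NADPH reaction; data scaled to 57 uM ketoconazole.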

Potency, inactive:
COC(=O)c1ccc(C(NC(=O)OCc2ccccc2)/C(F)=C/[C@@H](C)C(=O)N[C@@H](CO)Cc2ccccc2)cc1 (stereo partly specified)
O=C1C(Cl)=C(NC2CCc3ccccc32)C(=O)c2ncccc21 (stereo unspecified)
CC(Cc1ccccc1)C(=O)NCCO (stereo unspecified)
C[C@@H]1C=C[C@](Cc2ccccc2)(C(=O)NCCN2CCOCC2)N1C(=O)c1ccccc1
CC(=O)N1[C@H](Cc2ccccc2)C=C[C@]1(C)C(=O)NCc1ccc(C)o1
COC(=O)c1ccc(C(NC(=O)OCc2ccccc2)/C(C)=C/[C@@H](C)C(=O)NCc2cccnc2)cc1 (stereo partly specified)
